About 2,000 (36%) of roughly 5,500 compounds were called active. Not shown: some 18% with an inconclusive outcome. Rule as the data show it: active = normalized growth mostly below about 0.91 (no sharp cut-off); inconclusive = no clear call, values can overlap the other calls; inactive = mostly above about 0.92. This is one part of the list.
Test: chemical genetic growth profiling, strain panel (AID 1159580);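 also: tested at 20 µM; growth read once vehicle control cultures reached saturation at 30 °C; 1 = growth at the plate median or of vehicle wells; lower values mean less growth of the strain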
Settings: growth OD

Measured: normalized growth

CC(=O)Nc1cccc(O)c1
inactive: S. cerevisiae deletion strains, locus YJL187C, strain SWE1, stronger effect = lower value 1.02 | S. cerevisiae deletion strains, locus YJR043C, strain POL32, stronger effect = lower value 0.999 | S. cerevisiae deletion strains, locus YJR075W, strain HOC1, stronger effect = lower value 1.01 | S. cerevisiae deletion strains, locus YKL009W, strain mrt4, stronger effect = lower value 0.973 | S. cerevisiae deletion strains, locus YKL068W, stronger effect = lower value 0.989 | S. cerevisiae deletion strains, locus YKL085W, strain MDH1 (second series), stronger effect = lower value 1.01 | S. cerevisiae deletion strains, locus YKL085W, strain MDH1, stronger effect = lower value 1.01 | S. cerevisiae deletion strains, locus YKL160W, strain elf1, stronger effect = lower value 1.05 | S. cerevisiae deletion strains, locus YKL190W, strain CNB1, stronger effect = lower value 1 | S. cerevisiae deletion strains, locus YKR001C, strain vps1, stronger effect = lower value 0.991 | S. cerevisiae deletion strains, locus YKR026C, strain gcn3, stronger effect = lower value 1.01 | S. cerevisiae deletion strains, locus YKR091W, strain srl3, stronger effect = lower value 1.01 | S. cerevisiae deletion strains, locus YLL001W, strain dnm1, stronger effect = lower value 0.995 | S. cerevisiae deletion strains, locus YLL026W, stronger effect = lower value 1.03 | S. cerevisiae deletion strains, locus YLL041C, strain sdh2, stronger effect = lower value 1.03 | S. cerevisiae deletion strains, locus YLR027C, strain aat2, stronger effect = lower value 1.01 | S. cerevisiae deletion strains, locus YLR039C, strain RIC1, stronger effect = lower value 1 | S. cerevisiae deletion strains, locus YLR058C, strain SHM2, stronger effect = lower value 1.01 | S. cerevisiae deletion strains, locus YLR102C, strain apc9, stronger effect = lower value 1.01 | S. cerevisiae deletion strains, locus YLR221C, strain rsa3, stronger effect = lower value 0.972 | S. cerevisiae deletion strains, locus YLR258W, strain gsy2, stronger effect = lower value 1.04 | S. cerevisiae deletion strains, locus YLR262C, strain YPT6 (second series), stronger effect = lower value 1.01 | S. cerevisiae deletion strains, locus YLR262C, strain YPT6, stronger effect = lower value 1.02 | S. cerevisiae deletion strains, locus YLR268W, strain sec22, stronger effect = lower value 0.986 | S. cerevisiae deletion strains, locus YLR320W, strain mms22, stronger effect = lower value 0.957 | S. cerevisiae deletion strains, locus YLR330W, strain CHS5, stronger effect = lower value 1.01 | S. cerevisiae deletion strains, locus YLR342W, strain FKS1 (second series), stronger effect = lower value 1 | S. cerevisiae deletion strains, locus YLR342W, strain FKS1, stronger effect = lower value 1.04 | S. cerevisiae deletion strains, locus YLR357W, strain rsc2, stronger effect = lower value 1.04 | S. cerevisiae deletion strains, locus YLR370C, strain arc18, stronger effect = lower value 1.03 | S. cerevisiae deletion strains, locus YLR371W, strain rom2, stronger effect = lower value 0.999 | S. cerevisiae deletion strains, locus YLR384C, strain iki3, stronger effect = lower value 1.02 | S. cerevisiae deletion strains, locus YLR418C, strain cdc73, stronger effect = lower value 0.996 | S. cerevisiae deletion strains, locus YML016C, strain PPZ1, stronger effect = lower value 1.01 | S. cerevisiae deletion strains, locus YML032C, strain rad52, stronger effect = lower value 0.995 | S. cerevisiae deletion strains, locus YML120C, strain ndi1, stronger effect = lower value 0.972 | S. cerevisiae deletion strains, locus YML124C, strain tub3, stronger effect = lower value 0.986 | S. cerevisiae deletion strains, locus YMR058W, strain fet3, stronger effect = lower value 1.02 | S. cerevisiae deletion strains, locus YMR078C, strain ctf18, stronger effect = lower value 0.989 | S. cerevisiae deletion strains, locus YMR125W, strain sto1, stronger effect = lower value 1.03 | S. cerevisiae deletion strains, locus YMR129W, stronger effect = lower value 0.998 | S. cerevisiae deletion strains, locus YMR205C, strain PFK2, stronger effect = lower value 0.991 | S. cerevisiae deletion strains, locus YMR223W, strain ubp8, stronger effect = lower value 1 | S. cerevisiae deletion strains, locus YMR231W, strain pep5, stronger effect = lower value 1 | S. cerevisiae deletion strains, locus YMR263W, strain SAP30, stronger effect = lower value 1.01 | S. cerevisiae deletion strains, locus YMR307W, strain GAS1, stronger effect = lower value 1 | S. cerevisiae deletion strains, locus YNL067W, strain RPL9B, stronger effect = lower value 1.01 | S. cerevisiae deletion strains, locus YNL071W, strain lat1, stronger effect = lower value 1.01 | S. cerevisiae deletion strains, locus YNL153C, strain GIM3, stronger effect = lower value 1.02 | S. cerevisiae deletion strains, locus YNL209W, strain ssb2, stronger effect = lower value 1.02 | S. cerevisiae deletion strains, locus YNL233W, strain BNI4, stronger effect = lower value 1.02 | S. cerevisiae deletion strains, locus YNL248C, strain rpa49, stronger effect = lower value 1.07 | S. cerevisiae deletion strains, locus YNL250W, strain rad50, stronger effect = lower value 0.995 | S. cerevisiae deletion strains, locus YNL271C, strain bni1, stronger effect = lower value 0.993 | S. cerevisiae deletion strains, locus YNL298W, strain CLA4, stronger effect = lower value 0.978 | S. cerevisiae deletion strains, locus YNL307C, strain MCK1, stronger effect = lower value 1.01 | S. cerevisiae deletion strains, locus YNL322C, strain KRE1 (second series), stronger effect = lower value 1.05 | S. cerevisiae deletion strains, locus YNL322C, strain KRE1, stronger effect = lower value 1 | S. cerevisiae deletion strains, locus YNR049C, strain mso1, stronger effect = lower value 1.01 | S. cerevisiae deletion strains, locus YNR052C, strain pop2, stronger effect = lower value 1 | S. cerevisiae deletion strains, locus YOL006C, strain TOP1, stronger effect = lower value 1.03 | S. cerevisiae deletion strains, locus YOL012C, strain htz1 0.695 | S. cerevisiae deletion strains, locus YOL147C, strain pex11, stronger effect = lower value 0.99 | S. cerevisiae deletion strains, locus YOR001W, strain rrp6, stronger effect = lower value 0.952 | S. cerevisiae deletion strains, locus YOR061W, strain CKA2, stronger effect = lower value 1 | S. cerevisiae deletion strains, locus YOR069W, strain VPS5, stronger effect = lower value 1 | S. cerevisiae deletion strains, locus YOR070C, strain gyp1, stronger effect = lower value 1.02 | S. cerevisiae deletion strains, locus YOR080W, strain dia2, stronger effect = lower value 1.02 | S. cerevisiae deletion strains, locus YOR083W, strain WHI5, stronger effect = lower value 0.997 | S. cerevisiae deletion strains, locus YOR106W, strain vam3, stronger effect = lower value 1.05 | S. cerevisiae deletion strains, locus YOR136W, strain idh2, stronger effect = lower value 0.995 | S. cerevisiae deletion strains, locus YOR144C, strain elg1, stronger effect = lower value 0.993 | S. cerevisiae deletion strains, locus YOR184W, strain ser1, stronger effect = lower value 1 | S. cerevisiae deletion strains, locus YOR265W, strain rbl2, stronger effect = lower value 1.01 | S. cerevisiae deletion strains, locus YOR270C, strain vph1, stronger effect = lower value 1.05 | S. cerevisiae deletion strains, locus YOR290C, strain snf2, stronger effect = lower value 1.05 | S. cerevisiae deletion strains, locus YOR316C, strain cot1, stronger effect = lower value 0.991 | S. cerevisiae deletion strains, locus YPL051W, strain arl3, stronger effect = lower value 1.04 | S. cerevisiae deletion strains, locus YPL055C, strain LGE1, stronger effect = lower value 1.01 | S. cerevisiae deletion strains, locus YPL078C, strain atp4, stronger effect = lower value 1.04 | S. cerevisiae deletion strains, locus YPL106C, strain sse1, stronger effect = lower value 1.01 | S. cerevisiae deletion strains, locus YPL240C, strain hsp82, stronger effect = lower value 1.01 | S. cerevisiae deletion strains, locus YPR119W, strain clb2, stronger effect = lower value 1 | S. cerevisiae deletion strains, locus YPR141C, strain kar3, stronger effect = lower value 0.98 | S. cerevisiae deletion strains, locus YPR163C, strain tif3, stronger effect = lower value 0.988 | S. cerevisiae deletion strains, locus YPR167C, strain met16, stronger effect = lower value 0.997 | S. cerevisiae deletion strains, strain wtn01, stronger effect = lower value 0.995 | S. cerevisiae strains, strain wild type, stronger effect = lower value 1.01

Reference: PubChem BioAssay AID1159580 (chemical genetic matrix, 2015)
